# Screening data (PubChem)
# Compounds with a hit are over-represented: about 18% of the library has one in this group of screens.
# RORg inh = qHTS for inhibitors of ROR gamma transcriptional activity. hit rate 5.4% among 310,000. AID 2551, 2010. Potency, µM (doses to about 53.6 µM), inactives show at the highest dose activity change, negative = inhibition, hits mostly inhibitors. Nuclear receptor ROR-gamma (Mus musculus), P51450. Drosophila S2 Gal4-RORgamma UAS-luciferase reporter, 20 h; also: potency is read from the fitted curve at half-maximal effect; nearly all actives have a fitted effect of over 60% in size
# Target sequence (P51450 whole entry, looked up, the tested form may be a part): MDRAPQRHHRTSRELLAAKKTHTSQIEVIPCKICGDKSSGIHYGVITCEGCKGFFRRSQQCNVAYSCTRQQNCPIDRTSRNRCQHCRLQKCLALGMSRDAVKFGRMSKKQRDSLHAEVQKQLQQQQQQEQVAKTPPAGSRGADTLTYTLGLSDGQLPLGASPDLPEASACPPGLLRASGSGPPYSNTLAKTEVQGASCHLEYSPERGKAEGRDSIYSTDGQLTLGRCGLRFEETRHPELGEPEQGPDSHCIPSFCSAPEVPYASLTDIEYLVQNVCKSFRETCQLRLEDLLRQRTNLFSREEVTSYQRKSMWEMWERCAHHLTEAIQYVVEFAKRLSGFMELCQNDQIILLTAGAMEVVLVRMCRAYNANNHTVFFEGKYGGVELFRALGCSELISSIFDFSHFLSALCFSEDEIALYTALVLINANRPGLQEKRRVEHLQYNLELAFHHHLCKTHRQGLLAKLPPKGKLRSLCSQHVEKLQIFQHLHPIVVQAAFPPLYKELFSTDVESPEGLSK
#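 ROR gamma transcriptional activity was tracked as Gal4-UAS luciferase output in stably transfected Drosophila Schneider cells, with compound added 1 hr before 700 uM copper sulfate induction and a 20 hr ambient-temperature incubation.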
# DT40 TDP1 no CPT = qHTS for Inhibitors of human tyrosyl-DNA phosphodiesterase 1 (TDP1): qHTS in cells in absence of CPT. DT40 Tdp1-/- hTDP1 cells, no CPT, ATP luminescence, 48 h. Potency, µM (doses to about 46.2 µM), without a hit: at the top dose activity change, negative = growth inhibition, usual class: inhibitors. hit rate 15% among 420,000. AID 686978, 2013; also: potency is read from the fitted curve at half-maximal effect; nearly all actives have a fitted effect of over 55% in size
#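 Camptothecin absent (DMSO only). Human TDP1-complemented DT40 knockout cells, 400 cells/well, 37 °C for minimum 48 hr; ATP measured via CellTiter-Glo, 30 min dark incubation, luminescence.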
# IL-1B inflam inh = qHTS for Inhibitors of Inflammasome Signaling: IL-1-beta AlphaLISA Primary Screen; THP-1 LPS/ATP IL-1B secretion, AlphaLISA, 16 h; stronger effect = lower value; activity change, % at 57.5 µM; hit rate 4.7% among 360,000; AID 743279, 2014; in the data active = activity change below about -50%; inconclusive = mostly about -30% to -49%
#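 Secreted IL-1B measured by AlphaLISA bead assay after 16 h compound exposure of THP-1 cells; compounds (final up to 57.5 uM) added 1 h before LPS (250 ng/mL) and ATP (1.25 mM) stimulation; lower signal means less secretion.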
# Gal4-VP16 FLuc = VP16 counterscreen qHTS for inhibitors of ROR gamma transcriptional activity; Drosophila S2 Gal4-VP16 UAS-luciferase, luminescence, 20 h; Potency, µM (doses to about 53.6 µM), for inactives: at the top dose activity, negative = inhibition, most hits filed as inhibitors; hit rate 3.5% among 310,000; AID 2546, 2010;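 also: Gal4-VP16 expression switched on by copper sulfate through the metallothionein promoter; potency is read from the fitted curve at half-maximal effect; nearly all actives have a fitted effect of over 50% in size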
# DT40 TDP1 CPT = qHTS for Inhibitors of human tyrosyl-DNA phosphodiesterase 1 (TDP1): qHTS in cells in presence of CPT; hit rate 12% among 420,000; chicken DT40 Tdp1-/-;hTDP1 cells + 20 nM CPT, ATP luminescence, 48 h; Potency, µM (titrated, usually from 46.2 µM), without a hit: at the top dose activity change, negative = growth inhibition, hits mostly inhibitors; AID 686979, 2013; also: potency is read from the fitted curve at half-maximal effect; nearly all actives have a fitted effect of over 55% in size
#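 Cell growth measured by CellTiter-Glo luminescence after a minimum 48 h, 37 C compound exposure with 20 nM CPT in Tdp1-knockout DT40 cells stably expressing hTDP1, seeded 400/well; qHTS titration format.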
# LDHA inh = qHTS assay for inhibitors of human lactate dehydrogenase | L-lactate dehydrogenase A chain (Homo sapiens), P00338 | purified LDHA, NADH/diaphorase-resazurin fluorescence; stronger effect = lower value | activity change, % (values are at about 110 or 230 µM) | hit rate 0.15% among 480,000 | AID 1347041, 2019; in the data active = activity change below about -30%; inconclusive = mostly about -25% to -30%;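 also: plate controls were DMSO wells for no effect and wells without enzyme for full effect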
#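 Human LDH5 (2 nM) was incubated with 0.06 mM NADH and 0.2 mM pyruvate for 5 min at room temperature in Tris pH 7.4. Remaining NADH was coupled through diaphorase/resazurin, and resorufin fluorescence was read at 0 and 20 min.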
# * hit, by the source's call; ? = inconclusive; . = not tested or not shown; [ ] = remark or other dose. Unless noted, calls follow the shape of the dose curve; as a rule, active = well fitted curve in the direction sought with a large enough effect; inconclusive = small, poorly fitted or top-dose-only effect, or another doubt; inactive = no such curve, though single readings can be large; an effect the other way counts as inactive or inconclusive. Unless noted, % is scaled to controls: 0 for no effect and ±100 for the full control effect.
SMILES,RORg inh,DT40 TDP1 no CPT,IL-1B inflam inh,Gal4-VP16 FLuc,DT40 TDP1 CPT,LDHA inh
Cc1cccc(COC(=O)c2ccc(C#N)cc2)c1,.,.,.,.,.,3
CC(=Nc1ccccc1)C1=C(O)C(Cc2ccc(F)cc2)NC1=O (configuration not stated),.,1.2µM*,16,.,1µM*,-3
C[C@@H](c1ccccc1)N1C[C@@H](COCc2ccccc2)Oc2cc(N3CCC[C@H]3CO)ccc2S1(=O)=O,.,21µM*,?,.,?,-2
CCOc1ccccc1Nc1nc(-c2sc(NC(=O)c3ccc([N+](=O)[O-])cc3)nc2C)cs1,6.3µM*,.,.,?,.,.
COc1ccc2nc(N3C(=O)/C(=C/c4ccc(Cl)cc4)NC3=S)sc2c1,?,21µM*,22,0%,?,1
O=C1CN(C(=O)c2ccc(Br)o2)C(c2ccc(F)cc2)c2cc(Cl)ccc2N1 (configuration not stated),?,?,-6,4%,16µM*,1
CCCCN1C(=O)C(O)(CC(=O)c2ccco2)c2cc(Br)ccc21 (configuration not stated),9%,4.1µM*,81,26%,2.6µM*,-2
CC(=O)Nc1ccc(-c2csc(-c3ccccc3C)n2)cc1,.,.,.,.,.,2
COc1ccc(N/C(=C/[N+](=O)[O-])SC)cc1,-4%,-10%,-57*,-1%,5%,-12
COC(=O)c1cc2ccc(OC)cc2c2cc(OC)c(OC)cc12,.,?,-61*,.,?,7
N=c1sc2ccccc2n1-c1ccccc1,-39%,26µM*,10,8%,?,3
CCOC(=O)C1=C(C)NC(=S)NC1c1ccc(C)s1 (configuration not stated),8.9µM*,-5%,-11,?,-2%,-6
O=C(Cn1nc(-c2ccc(Cl)cc2)c2ccccc2c1=O)N1CCCC1,.,.,.,.,.,-4
CC1CCCC(NC(=S)NC(=O)c2ccccc2Br)C1C (configuration not stated),2.5µM*,?,27,5µM*,?,1
Cn1c(CSCc2ccc(Cl)cc2Cl)n[nH]c1=S,0.79µM*,?,7,6.3µM*,?,-9
COc1ccc(N=Cc2c(O)n(-c3ccc(OC)cc3)c(=O)c3ccccc23)cc1,-14%,-40%,-20,-15%,-28%,-3
CCN(CC)S(=O)(=O)c1ccc(NC(=O)COC(=O)c2nn(C)c(=O)c3ccccc23)cc1,.,.,.,.,.,11
CC(C)Oc1cccc(C(=O)NC(=S)Nc2cccc(C(F)(F)F)c2)c1,6.3µM*,?,-9,?,?,5
CN(C(=O)CSc1nnc(Nc2ccccc2F)s1)c1ccccc1,.,.,.,.,.,2
COc1ccc2[nH]cc(CCNc3ncncc3-c3ccc4c(c3)OCO4)c2c1,33%,18µM*,.,?,6.5µM*,.
Cn1c(=O)c2c(nc(N3CCOCC3)n2CC(=O)c2ccccc2)n(C)c1=O,7%,.,.,-7%,.,.
COc1ccccc1CNC(=O)CSC1=NCCS1,0%,?,-17,20%,?,-4
